Values joined by “and” are separate entries in the source; they are usually repeats but may differ in a detail not shown here. Identical values can stand only once. Some compounds were tested as several samples or in several runs, with calls that do not always agree. Active and inactive are the calls of the source. How the source made its calls: active means hit-call score of the fitted dose curve at least 0.9, where 1 is the maximum; inactive means score below 0.9.
Target: Aryl hydrocarbon receptor (Homo sapiens) (UniProt P35869)
Sequence (P35869 whole entry, looked up): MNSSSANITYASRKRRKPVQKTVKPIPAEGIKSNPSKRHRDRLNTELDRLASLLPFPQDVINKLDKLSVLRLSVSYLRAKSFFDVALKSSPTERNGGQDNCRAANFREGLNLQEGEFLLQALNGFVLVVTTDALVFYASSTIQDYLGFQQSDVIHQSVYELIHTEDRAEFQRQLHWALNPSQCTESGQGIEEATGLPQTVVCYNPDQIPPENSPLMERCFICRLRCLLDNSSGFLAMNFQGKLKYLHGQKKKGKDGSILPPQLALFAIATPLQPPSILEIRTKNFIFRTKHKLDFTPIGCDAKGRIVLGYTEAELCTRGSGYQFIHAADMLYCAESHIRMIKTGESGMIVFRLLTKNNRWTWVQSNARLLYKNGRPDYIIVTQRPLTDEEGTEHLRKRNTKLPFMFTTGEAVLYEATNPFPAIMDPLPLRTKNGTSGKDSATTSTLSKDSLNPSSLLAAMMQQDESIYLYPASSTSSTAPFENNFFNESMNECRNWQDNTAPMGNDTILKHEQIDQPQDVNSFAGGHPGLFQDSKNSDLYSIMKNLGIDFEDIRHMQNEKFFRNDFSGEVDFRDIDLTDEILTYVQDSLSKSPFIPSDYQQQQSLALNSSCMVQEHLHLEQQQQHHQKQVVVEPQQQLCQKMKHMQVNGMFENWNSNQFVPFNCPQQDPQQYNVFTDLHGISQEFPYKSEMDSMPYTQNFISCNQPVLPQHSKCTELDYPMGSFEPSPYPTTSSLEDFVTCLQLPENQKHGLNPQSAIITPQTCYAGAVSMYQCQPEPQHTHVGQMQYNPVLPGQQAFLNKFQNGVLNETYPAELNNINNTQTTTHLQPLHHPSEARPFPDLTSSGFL
Test: ATG_Ahr_CIS: Attagene CIS-FACTORIAL HepG2 Assay for human Aryl Hydrocarbon Receptor (Ahr) (AID 2282930)
Conditions: HepG2 AhR cis-factorial reporter transcription; actives raise or lower the signal
Protocol: ATG_CIS is a cell-based, multiplexed-readout assay that uses HepG2, a human liver cell line, with measurements taken at 24 hours after chemical dosing in a 24-well plate.ATG_Ahr_CIS is one of 52 assay component(s) measured or calculated from the ATG_CIS assay. It is designed to make measurements of mRNA induction, a form of inducible reporter, as detected with fluorescence intensity signals by Reverse transcription polymerase chain reaction (RT-PCR) and Capillary electrophoresis technology.Data from the assay component ATG_Ahr_CIS was analyzed into 1 assay endpoint. This assay endpoint, ATG_Ahr_CIS, was analyzed with bidirectional fitting relative to DMSO as the negative control and baseline of activity. Using a type of inducible reporter, measures of mRNA for gain or loss-of-signal activity can be used to understand the reporter gene at the transcription factor-level as they relate to the gene AHR. Furthermore, this assay endpoint can be referred to as a primary readout, because this assay has produced multiple assay endpoints where this one serves a reporter gene function. To generalize the intended target to other relatable targets, this assay endpoint is annotated to the dna binding intended target family, where the subfamily is basic helix-loop-helix protein.
Human liver HepG2 cells are transiently transfected with multiple reporter transcription units (MRTUs) in 6-well plates using FuGene 6 reagent (Roche; 3 ml FuGene/1 mg DNA). The MRTU constructs are regulated by a cis-regulating element (promoter). […] A major difference between the CIS and TRANS system is that in CIS activities of endogenous TFs are measured, whereas the TRANS assay evaluates changes in activities of exogenous, chimeric NR-Gal4 proteins. […] At the end of 24 hour incubation, total RNA was isolated using TriZol reagent (Invitrogen). The isolated RNA is then reverse-transcribed using oligo(dT) primer and Mo-MLV reverse transcriptase (Invitrogen) with DNAse I (Ambion) treatment for 30 min. The one-tenth of the produced cDNA was amplified by PCR using Taq DNA polymerase (Invitrogen) and two reporter sequence-specific primers. The PCR products were fluorescently labeled by primer extension with 6-arboxyfluorescein (6-FAM) 5'-labeled reporter sequence-specific primer (2 min at 95 C, 20 s at 68 C and 10 min at 72 C) and these products were digested with 5U of HpaI (New England Biolabs) for 2h at 37 C. […] The raw capillary electrophoresis data was processed using Attagraph software (Attagene).

Row | Structure (SMILES) | outcome | AC50
1 | CCCCCCCCCCCCO | inactive | –
2 | Cc1ncc(CO)c(CO)c1O | inactive | –
3 | c1ccc2n[nH]nc2c1 | inactive | 51.9 µM (active)
4 | CCCCCCCC[Si](OCC)(OCC)OCC | inactive | –
5 | c1ccc(C[n+]2cccc3ccccc32)cc1 | – | 69.6 µM (active)
6 | CCCC(=O)OCCC(C)C | inactive | –
7 | C[C@]12CC[C@@H]3c4ccc(O)cc4CC[C@H]3[C@@H]1CC[C@H]2O | inactive | 49 µM (active)
8 | CCCOC(=O)c1cc(O)c(O)c(O)c1 | inactive | –
9 | CC(C)(C)c1csc(-c2cc3cc(OCc4ccccc4CC(=O)O)ccc3o2)n1 | inactive | –
10 | Cc1occc1C(=O)Nc1ccc(C(=O)N2CCC(F)(F)/C(=C\C(=O)N3CCC(N4CCCCC4)CC3)c3ccccc32)cc1 | – | 12.3 µM (active)
11 | CC(=O)N1CCN(c2ccc(OC[C@H]3CO[C@](Cn4ccnc4)(c4ccc(Cl)cc4Cl)O3)cc2)CC1 | – | 0.412 µM (active)
12 | CC1(C)NC(=O)N(c2ccc([N+](=O)[O-])c(C(F)(F)F)c2)C1=O | inactive | –
13 | O=c1ccc2ccccc2o1 | inactive | –
14 | O=c1c(-c2ccc(O)cc2)coc2cc(O)cc(O)c12 | inactive | 34.3 µM (active)
15 | CC(C)(C)c1cc(/C=C2\SC(N)=NC2=O)cc(C(C)(C)C)c1O | inactive | –
16 | CCN(Cc1cccc(S(=O)(=O)O)c1)c1ccc(C(=C2C=CC(=[N+](CC)Cc3cccc(S(=O)(=O)O)c3)C=C2)c2ccccc2S(=O)(=O)[O-])cc1 | inactive | –
17 | CCOC(=O)O[C@H](C)OC(=O)c1ccc2c(c1)cc(C(=O)NC1CCN(C(C)C)CC1)n2Cc1cc(-c2ccc(Cl)s2)on1 | inactive | –
18 | CCCCCCCCN(C)CCCCCCCC | inactive | –

Row | Structure (SMILES) | outcome | AC50
19 | Cc1ccc2oc(CN(Cc3ccccc3)C(=O)Nc3c(F)cc(F)cc3F)c(-c3ccc(Cl)cc3)c2c1 | inactive | –
20 | CCO[Si](CCCNC(N)=O)(OCC)OCC | inactive | –
21 | CO[C@H]1/C=C/O[C@@]2(C)Oc3c(C)c(O)c4c(O)c(c(/C=N/N5CCN(C)CC5)c(O)c4c3C2=O)NC(=O)/C(C)=C\C=C\[C@H](C)[C@H](O)[C@@H](C)[C@@H](O)[C@@H](C)[C@H](OC(C)=O)[C@@H]1C | inactive | 37.4 µM (active)
22 | O=c1[nH]sc2ccccc12 | inactive | –
23 | Oc1ccc2ccccc2c1 | – | 870 nM (active) and 1.98 µM (active)
24 | Cc1cc2c(cc1C(F)(F)F)N(C(=O)Nc1ccc(Oc3cccnc3C)nc1)CC2 | inactive | –
25 | O=C1O[C@H]([C@@H](O)CO)C(O)=C1O | inactive | 62 µM (active)
26 | CC(O)CC(C)(C)O (stereo not given) | inactive | –
27 | COc1cc(C(=O)NC2CCN(C)CC2)ccc1Nc1ncc2c(n1)N(C1CCCC1)CC(F)(F)C(=O)N2C | inactive | –
28 | Oc1ccccc1 | inactive | –
29 | OCCO | inactive | –
30 | c1ccc2ccccc2c1 | inactive | –
31 | CCN(CC)C(=O)c1cc(S(=O)(=O)Cc2ccccc2)c(N2CCC(c3ccccc3)CC2)cc1N(CC)CCN(C)C | inactive | –
32 | O=C1CCC(C2CCCCC2)CC1 | inactive | –
33 | O=C(O)c1ccccc1-n1cc(C(=O)O)c(=O)c2cc(Nc3c(F)cc(F)cc3Cl)c(Cl)cc21 | inactive | –
34 | CN1C(=O)CC[C@H]1c1cccnc1 | inactive | –
35 | Cc1c2ccccc2c(C)c2c1ccc1ccccc12 | – | 3.38 µM (active)
